Assay results taken from PubChem BioAssay AID1159580 (chemical genetic matrix, 2015).
“And” between values parts separate entries of the source, which are not always exact repeats. Identical values can stand only once. Hit rate of the full screen: of about 5,500 compounds, about 2,000 (36%) were called active. Roughly 18% stayed inconclusive and do not appear here. Rule as the data show it: active = normalized growth mostly below about 0.91 (no sharp cut-off); inconclusive = no clear call, values can overlap the other calls; inactive = mostly above about 0.92. This is one part of the list.

Test: chemical genetic growth profiling, strain panel (AID 1159580);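 also: tested at 20 µM; growth read once vehicle control cultures reached saturation at 30 °C; 1 = growth at the plate median or of vehicle wells; lower values mean less growth of the strain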
Conditions: growth OD

Measured: normalized growth

CC(C)NNC(=O)c1ccncc1
inactive: S. cerevisiae deletion strains, locus YJR043C, strain POL32, hits give low values 1.01 | S. cerevisiae deletion strains, locus YJR075W, strain HOC1, hits give low values 1 | S. cerevisiae deletion strains, locus YKL068W, hits give low values 1.02 | S. cerevisiae deletion strains, locus YKL085W, strain MDH1 (second series), hits give low values 1.03 | S. cerevisiae deletion strains, locus YKL085W, strain MDH1, hits give low values 1.03 | S. cerevisiae deletion strains, locus YKL160W, strain elf1, hits give low values 1.01 | S. cerevisiae deletion strains, locus YKL190W, strain CNB1, hits give low values 1 | S. cerevisiae deletion strains, locus YKR001C, strain vps1, hits give low values 1.02 | S. cerevisiae deletion strains, locus YKR026C, strain gcn3, hits give low values 0.997 | S. cerevisiae deletion strains, locus YKR091W, strain srl3, hits give low values 1.01 | S. cerevisiae deletion strains, locus YLL001W, strain dnm1, hits give low values 1 | S. cerevisiae deletion strains, locus YLL026W, hits give low values 1.01 | S. cerevisiae deletion strains, locus YLL041C, strain sdh2, hits give low values 1.01 | S. cerevisiae deletion strains, locus YLR027C, strain aat2, hits give low values 0.996 | S. cerevisiae deletion strains, locus YLR039C, strain RIC1, hits give low values 1.02 | S. cerevisiae deletion strains, locus YLR058C, strain SHM2, hits give low values 1.01 | S. cerevisiae deletion strains, locus YLR102C, strain apc9, hits give low values 1.01 | S. cerevisiae deletion strains, locus YLR221C, strain rsa3, hits give low values 1.02 | S. cerevisiae deletion strains, locus YLR258W, strain gsy2, hits give low values 1.02 | S. cerevisiae deletion strains, locus YLR262C, strain YPT6 (second series), hits give low values 1 | S. cerevisiae deletion strains, locus YLR262C, strain YPT6, hits give low values 1.02 | S. cerevisiae deletion strains, locus YLR268W, strain sec22, hits give low values 1.03 | S. cerevisiae deletion strains, locus YLR320W, strain mms22, hits give low values 1.01 | S. cerevisiae deletion strains, locus YLR330W, strain CHS5, hits give low values 1.01 | S. cerevisiae deletion strains, locus YLR342W, strain FKS1 (second series), hits give low values 1.01 | S. cerevisiae deletion strains, locus YLR342W, strain FKS1, hits give low values 0.986 | S. cerevisiae deletion strains, locus YLR357W, strain rsc2, hits give low values 1.01 | S. cerevisiae deletion strains, locus YLR370C, strain arc18, hits give low values 1.01 | S. cerevisiae deletion strains, locus YLR371W, strain rom2, hits give low values 1 | S. cerevisiae deletion strains, locus YLR384C, strain iki3, hits give low values 0.995 | S. cerevisiae deletion strains, locus YLR418C, strain cdc73, hits give low values 1.04 | S. cerevisiae deletion strains, locus YML016C, strain PPZ1, hits give low values 1 | S. cerevisiae deletion strains, locus YML032C, strain rad52, hits give low values 1.02 | S. cerevisiae deletion strains, locus YML120C, strain ndi1, hits give low values 0.999 | S. cerevisiae deletion strains, locus YML124C, strain tub3, hits give low values 1.01 | S. cerevisiae deletion strains, locus YMR058W, strain fet3, hits give low values 1.03 | S. cerevisiae deletion strains, locus YMR078C, strain ctf18, hits give low values 1.01 | S. cerevisiae deletion strains, locus YMR125W, strain sto1, hits give low values 1.02 | S. cerevisiae deletion strains, locus YMR129W, hits give low values 1.01 | S. cerevisiae deletion strains, locus YMR205C, strain PFK2, hits give low values 1 | S. cerevisiae deletion strains, locus YMR223W, strain ubp8, hits give low values 1.02 | S. cerevisiae deletion strains, locus YMR231W, strain pep5, hits give low values 1 | S. cerevisiae deletion strains, locus YMR263W, strain SAP30, hits give low values 1.01 | S. cerevisiae deletion strains, locus YMR307W, strain GAS1, hits give low values 1.05 and 1 | S. cerevisiae deletion strains, locus YNL067W, strain RPL9B, hits give low values 1.01 | S. cerevisiae deletion strains, locus YNL071W, strain lat1, hits give low values 1.03 | S. cerevisiae deletion strains, locus YNL128W, strain TEP1, hits give low values 1.01 | S. cerevisiae deletion strains, locus YNL153C, strain GIM3, hits give low values 1.01 | S. cerevisiae deletion strains, locus YNL175C, strain NOP13, hits give low values 0.994 | S. cerevisiae deletion strains, locus YNL197C, strain WHI3, hits give low values 0.989 | S. cerevisiae deletion strains, locus YNL209W, strain ssb2, hits give low values 1.03 | S. cerevisiae deletion strains, locus YNL224C, strain SQS1, hits give low values 1.02 | S. cerevisiae deletion strains, locus YNL233W, strain BNI4, hits give low values 1.01 | S. cerevisiae deletion strains, locus YNL248C, strain rpa49, hits give low values 1.01 | S. cerevisiae deletion strains, locus YNL250W, strain rad50, hits give low values 1.02 | S. cerevisiae deletion strains, locus YNL271C, strain bni1, hits give low values 1.02 | S. cerevisiae deletion strains, locus YNL298W, strain CLA4, hits give low values 1.01 | S. cerevisiae deletion strains, locus YNL307C, strain MCK1, hits give low values 1.02 | S. cerevisiae deletion strains, locus YNL322C, strain KRE1 (second series), hits give low values 1.01 | S. cerevisiae deletion strains, locus YNL322C, strain KRE1, hits give low values 1 and 0.981 | S. cerevisiae deletion strains, locus YNR049C, strain mso1, hits give low values 1.01 | S. cerevisiae deletion strains, locus YNR052C, strain pop2, hits give low values 1.02 | S. cerevisiae deletion strains, locus YOL006C, strain TOP1, hits give low values 1.04 | S. cerevisiae deletion strains, locus YOL012C, strain htz1 1.02 | S. cerevisiae deletion strains, locus YOL147C, strain pex11, hits give low values 1.01 | S. cerevisiae deletion strains, locus YOR001W, strain rrp6, hits give low values 0.998 | S. cerevisiae deletion strains, locus YOR061W, strain CKA2, hits give low values 1.01 | S. cerevisiae deletion strains, locus YOR069W, strain VPS5, hits give low values 1.01 | S. cerevisiae deletion strains, locus YOR070C, strain gyp1, hits give low values 1.01 | S. cerevisiae deletion strains, locus YOR080W, strain dia2, hits give low values 1.01 | S. cerevisiae deletion strains, locus YOR083W, strain WHI5 (second series), hits give low values 1.01 | S. cerevisiae deletion strains, locus YOR083W, strain WHI5, hits give low values 0.998 | S. cerevisiae deletion strains, locus YOR106W, strain vam3, hits give low values 1.02 | S. cerevisiae deletion strains, locus YOR136W, strain idh2, hits give low values 1.02 | S. cerevisiae deletion strains, locus YOR144C, strain elg1, hits give low values 1.01 | S. cerevisiae deletion strains, locus YOR184W, strain ser1, hits give low values 1.04 | S. cerevisiae deletion strains, locus YOR265W, strain rbl2, hits give low values 1.01 | S. cerevisiae deletion strains, locus YOR270C, strain vph1, hits give low values 1.06 | S. cerevisiae deletion strains, locus YOR290C, strain snf2, hits give low values 1.01 | S. cerevisiae deletion strains, locus YOR316C, strain cot1, hits give low values 1.02 | S. cerevisiae deletion strains, locus YPL051W, strain arl3, hits give low values 1.01 | S. cerevisiae deletion strains, locus YPL055C, strain LGE1, hits give low values 1.02 | S. cerevisiae deletion strains, locus YPL078C, strain atp4, hits give low values 1.01 | S. cerevisiae deletion strains, locus YPL106C, strain sse1, hits give low values 0.991 | S. cerevisiae deletion strains, locus YPL240C, strain hsp82, hits give low values 1.02 | S. cerevisiae deletion strains, locus YPL241C, strain CIN2, hits give low values 0.995 and 0.982 | S. cerevisiae deletion strains, locus YPR119W, strain clb2, hits give low values 1 | S. cerevisiae deletion strains, locus YPR141C, strain kar3, hits give low values 1.01 | S. cerevisiae deletion strains, locus YPR163C, strain tif3, hits give low values 1.02 | S. cerevisiae deletion strains, locus YPR167C, strain met16, hits give low values 1.02 | S. cerevisiae deletion strains, strain wtn01, hits give low values 1.02 | S. cerevisiae strains, strain wild type, hits give low values 1.01
